About 83,000 compounds went through this panel and 20% of them were active in at least one assay; those are over-represented in the sample as a whole.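 Values shown are percent growth following 48 h exposure of cells in 96-well plates to a single concentration of compound; below 10 was considered active.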 The source made the active and inactive calls.
The molecules below were run on NCI-H460 lung (assay: NCI-60 one-dose screen, 48 h (100 = growth as untreated, 0 = no growth, -100 = all killed)). Conditions: 10 µM unless noted.
Protocol: Growth inhibition of the NCI-H460 human Non-Small Cell Lung tumor cell line is measured as a screen for anti-cancer activity. Cells are grown in 96 well plates and exposed to the test compound for 48 hours. Compounds are tested at a single concentration, which is 10^-5 M for most compounds. The reported endpoint is percent growth (GI% or GIPRCNT), where numbers from 0 - 100% represent growth inhibition, and numbers from -100% - 0 represent cell death. For example, a value of 40 represents 60% growth inhibition. A value of 0 means no net growth occurred over the course of the experiment. A value of -40 indicates 40% of cells at the beginning of the experiment died by the end of the experiment. A value of -100 means all cells are dead at the end of the experiment.
NCI-60 Human Tumor Cell Lines Screen was performed using the standard one-dose NCI protocol, which is described in more detail at https://dtp.cancer.gov/discovery_development/nci-60/default.htm.
Compounds with GIPRCNT values below 10 were considered active. Activity score was based on GIPRCNT using the following formula: […]
Score is 0 for GIPRCNT values of 100 or above, 50 for GIPRCNT values of 0, and 100 for GIPRCNT values of -100.

**Q.** With C=CCn1c(SCC(=O)c2ccc(OC)cc2)nnc1-c1ccc(OC)cc1 as the molecule, how does the growth read?
**A.** The growth was 102% (inactive).

**Q.** With COc1ccc(NC(=O)Cn2cc(CN3C(=O)c4ccc([N+](=O)[O-])cc4C3=O)nn2)cc1 as the molecule, how does the growth read?
**A.** The growth was 106% (inactive).

**Q.** For COc1cnc2c(c1)C(=O)c1c-2n(CCCNCC2CC2)c(=O)c2cc(F)ccc12, which growth is on record?
**A.** Its growth is -66.6% (active).

**Q.** With Cc1cnc2nc(NN)[nH]n12 as the molecule, how does the growth read?
**A.** The growth was 103% (inactive).

**Q.** Which growth does the source give for C=C1C(=O)O[C@@H]2C[C@@H](C)CCC(=O)[C@](C)(OC(C)=O)C[C@H](OC(=O)/C(C)=C\C)[C@@H]12 here?
**A.** Its growth is 97.3% (inactive).

**Q.** For C[C@@H]1C[C@H]2C(=O)OCC(NC(=O)[C@H](Cc3cc(F)cc(F)c3)NC(=O)Nc3ccc(Cl)cc3F)C(=O)N3CCC[C@H]3C(=O)N3CCCC[C@H]3C(=O)N[C@@H](C)C(=O)N2C1 (stereo not given in full), which growth is on record?
**A.** The growth was 14.8% (inactive).

**Q.** How did the growth turn out when Cc1ccc(-c2nnc3sc(C4=Cc5ccccc5OC=C4)nn23)cc1 was run?
**A.** Its growth is 101% (inactive).

**Q.** How did the growth turn out when C#Cc1ccc(NC(=O)c2ccc(/C=C/C(=O)c3nccn3C)cc2)c(F)c1 was run?
**A.** Its growth is 6.28% (active).

**Q.** How did the growth turn out when Cn1cc(-c2nn3cc(-c4ccncc4)nc3s2)c2cc(Cl)ccc21 was run?
**A.** The growth was 51.5% (inactive).

**Q.** With CNC(=O)c1cc(Oc2ccc3nc(NC(=O)c4ccc(CN5CCCN(C)CC5)c(C(F)(F)F)c4)sc3c2)ccn1 as the molecule, how does the growth read?
**A.** Its growth is 5.57% (active).

**Q.** Which growth does the source give for CN1CCN(Cc2ccc(NC(=O)c3cncc(C#Cc4[nH]nc5ncncc45)c3)cc2C(F)(F)F)CC1 here?
**A.** Its growth is 64.3% (inactive).

**Q.** Which growth does the source give for Cc1ccc(S(=O)(=O)N/N=C/c2cn(-c3ccc(F)cc3)nc2-c2ccc(S(C)(=O)=O)cc2)cc1 here?
**A.** The growth was 108% (inactive).

**Q.** Which growth does the source give for COc1cc(-c2nc(SCc3ccc(C)cc3)[nH]c(=O)c2C#N)ccc1OCc1ccccc1 here?
**A.** Its growth is 104% (inactive).

**Q.** With O=c1oc2ccc(-c3ccc(F)cc3F)cc2c(=O)n1-c1cccc(C(F)(F)F)c1 as the molecule, how does the growth read?
**A.** The growth was 4.79% (active).

**Q.** With COc1ccc2c(C3=C(c4c[nH]c5ccccc45)C(=O)N(O)C3=O)coc2c1 as the molecule, how does the growth read?
**A.** Its growth is 90.3% (inactive).

**Q.** With Cn1cc(-c2nn3cc(-c4cccnc4)nc3s2)c2cc(F)ccc21 as the molecule, how does the growth read?
**A.** Its growth is 94.2% (inactive).

**Q.** COc1ccc(/C=N/Nc2nc(Nc3ccccc3)nc(Nc3ccc(S(N)(=O)=O)cc3)n2)cc1 was tested. Which growth did it give?
**A.** Its growth is 55.2% (inactive).

**Q.** O=C(NCCNc1cc(-c2cn(-c3ccccc3)nc2-c2cccc(O)c2)ccn1)Nc1ccc(Cl)c(C(F)(F)F)c1 was tested. Which growth did it give?
**A.** Its growth is 58.5% (inactive).

**Q.** Which growth does the source give for C/C(=C(/C)C1CC1CCN(C(=O)c1ccc([N+](=O)[O-])cc1)S(=O)(=O)c1ccc(C)cc1)C1CCCCC1 (stereo not given) here?
**A.** Its growth is 98.6% (inactive).

**Q.** Which growth does the source give for COc1cc([C@H]2OC[C@H]3[C@@H]2CO[C@@H]3c2ccc(O)c(OC)c2)ccc1O here?
**A.** The growth was 90.3% (inactive).

**Q.** How did the growth turn out when COc1ccc(Cn2cc3c(c2-c2ccccc2)CCCc2cnoc2-3)cc1[N+](=O)[O-] was run?
**A.** The growth was 56.4% (inactive).

**Q.** Which growth does the source give for O=C(Nc1cccc(Cl)c1)Nc1nc2ccc(-c3cccc4ccccc34)cc2s1 here?
**A.** The growth was 34.1% (inactive).

**Q.** Which growth does the source give for Cc1cc(=O)n2nc(-c3cn(C)c4ccc(Cl)cc34)sc2n1 here?
**A.** The growth was 78.6% (inactive).

**Q.** For CCCCCCCCCC[C@@H](C)[C@@H]1CC(=O)N[C@H]([C@@H](C)O)C(=O)N[C@@H](C)C(=O)N[C@H](C)C(=O)N[C@@H](CCC(N)=O)C(=O)N[C@H](Cc2ccc(O)cc2)C(=O)N[C@@H](C(C)CC)C(=O)O1 (stereo not given in full), which growth is on record?
**A.** The growth was 63.6% (inactive).

**Q.** For CCNC(=O)Oc1ccc(/C(=C(/C)c2ccc(Cl)cc2)c2ccc(OCCN3CCCC3)cc2)cc1, which growth is on record?
**A.** The growth was 80.6% (inactive).

**Q.** CCN(CC)CCN1C(=O)c2c(c3c4cccnc4[nH]c3c3ccc4ccccc4c23)C1=O was tested. Which growth did it give?
**A.** The growth was 13.8% (inactive).

**Q.** How did the growth turn out when Cn1ccnc1C(=O)/C=C/c1ccc(C(=O)Nc2ccc(NC(=O)CCNC(=O)c3csc(Br)n3)cc2)cc1 was run?
**A.** Its growth is 46.2% (inactive).

**Q.** For O=S(=O)(Nc1cc(Cl)cc(Cl)c1)c1ccc(-c2cnc(C3CC3)o2)cc1, which growth is on record?
**A.** The growth was 18.7% (inactive).

**Q.** Which growth does the source give for COC(=O)[C@@]1(C)CC[C@]2(C)CC[C@]3(C)C(=CC(=O)[C@@H]4[C@@]5(C)Cc6c(n(CC#CCN7CCN(C)CC7)c7ccccc67)C(C)(C)[C@@H]5CC[C@]43C)[C@@H]2C1 here?
**A.** Its growth is 22.4% (inactive).

**Q.** How did the growth turn out when COc1cc(/C=N/n2cnc3oc(-c4ccccc4)cc3c2=N)cc(CN2CCCC2)c1O was run?
**A.** Its growth is -58.6% (active).

**Q.** With N/C(=N\c1nc2ccc([N+](=O)[O-])cc2s1)C(Cl)(Cl)Cl as the molecule, how does the growth read?
**A.** The growth was 14.3% (inactive).

**Q.** CCN1C/C(=N\S(=O)(=O)c2ccccc2)N(CC)C1=S was tested. Which growth did it give?
**A.** Its growth is 108% (inactive).

**Q.** How did the growth turn out when CCN(CC)c1ccc2cc(C(=O)NCCOCCOCCOCCn3cc(CCC(=O)Nc4ccc(C(=O)c5ccc(NC(=O)OC(C)(C)C)cc5)cc4)nn3)c(=O)oc2c1 was run?
**A.** The growth was 78.9% (inactive).

**Q.** Which growth does the source give for O=C1c2c(O)cc(O)cc2O[C@@H](c2ccc(O)cc2)[C@@H]1c1c(O)cc(O)c2c(=O)cc(-c3ccc(O)c(O)c3)oc12 here?
**A.** Its growth is 112% (inactive).

**Q.** For COc1ccc(NC2=C(Cl)C(=O)C(C)=C(C)C2=O)cc1, which growth is on record?
**A.** Its growth is 97.3% (inactive).

**Q.** With COc1ccc(/C=C/C(=O)c2nnn(-c3ccc(Br)cc3)c2C)cc1OC as the molecule, how does the growth read?
**A.** The growth was 84.3% (inactive).

**Q.** COc1ccc(-c2nnc(/N=C3/C(=O)Nc4ccc(Br)cc43)o2)cc1 was tested. Which growth did it give?
**A.** Its growth is 101% (inactive).

**Q.** How did the growth turn out when CC(C)Sc1nc(NC2CC2)c(C#N)c(-c2ccccc2)n1 was run?
**A.** Its growth is 54.5% (inactive).

**Q.** How did the growth turn out when Cc1ccc(C2CC(c3ccc(Nc4nc(NCCO)nc(Nc5ccc(Cl)cc5)n4)cc3)=Nc3c(N)nc(N)nc3N2)cc1 (stereo not given) was run?
**A.** Its growth is -84.8% (active).

**Q.** With COc1ccc(-c2nn(-c3ccccc3)cc2/C=C/C(=O)c2ccc(NC(=O)CCCCCCC(=O)NO)cc2)cc1 as the molecule, how does the growth read?
**A.** Its growth is 108% (inactive).
